# According to PubChem BioAssay AID504452 (The Scripps Research Institute Molecular Screening Center, 2011):
# Calls of active or inactive are those of the source. Cut-off read from the data, not from the text of the source: active = activation above about 85%; inactive = the rest.
# Target: Peroxisome proliferator-activated receptor gamma (Homo sapiens) (UniProt P37231)
# Assay: PPARg partial agonist activation, primary screen, cell-based, luciferase reporter, luminescence (AID 504452);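 note: Cos-1 cells carrying PPARgamma and a response element luciferase reporter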
# Details: at 5 µM, stronger effect = higher value; activation (% of full agonist control): measured here: relative to full agonist control
# Peroxisome proliferator-activated receptor gamma (Homo sapiens), sequence (P37231 whole entry, looked up): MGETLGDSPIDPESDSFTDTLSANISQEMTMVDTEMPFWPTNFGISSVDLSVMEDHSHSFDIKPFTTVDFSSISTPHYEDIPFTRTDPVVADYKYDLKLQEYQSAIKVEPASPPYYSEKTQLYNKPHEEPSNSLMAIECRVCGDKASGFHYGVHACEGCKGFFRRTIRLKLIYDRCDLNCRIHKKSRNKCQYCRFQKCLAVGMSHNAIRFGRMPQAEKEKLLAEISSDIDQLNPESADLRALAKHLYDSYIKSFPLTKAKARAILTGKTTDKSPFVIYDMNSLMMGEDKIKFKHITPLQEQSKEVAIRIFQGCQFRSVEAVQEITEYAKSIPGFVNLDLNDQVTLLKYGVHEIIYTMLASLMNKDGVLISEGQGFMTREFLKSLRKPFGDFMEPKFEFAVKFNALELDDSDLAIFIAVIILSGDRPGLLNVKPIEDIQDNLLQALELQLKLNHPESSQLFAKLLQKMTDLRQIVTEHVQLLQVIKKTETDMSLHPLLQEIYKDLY
Compound,activation (% of full agonist control),activation (% of partial agonist control)
O=C(Nc1ccccc1Cl)C(=O)c1cn(CC(=O)N2CCOCC2)c2ccccc12,50.5%,112% (active)
O=c1c(S(=O)(=O)c2ccc(Cl)cc2)cn(Cc2ccccc2)c2ccc(F)cc12,38%,84.1% (inactive)
CC(Oc1ccc(F)cc1)C(=O)Nc1ccc(N2CCOCC2)cc1N1CCOCC1 (stereo unspecified),31.2%,69.2% (inactive)
Cc1cc(C)c2nc(N3C(=O)C(O)=C(C(=O)c4ccco4)C3c3cccc(O)c3)sc2c1 (stereo unspecified),29%,64.1% (inactive)
CC(C(=O)N1CCN(c2ccccc2)CC1)N1C(=O)C2CC=CCC2C1=O (stereo unspecified),32.1%,71.1% (inactive)
Cc1cc(N2C(=O)C(O)=C(C(=O)c3cccs3)C2c2cccc(Br)c2)no1 (stereo unspecified),45.7%,101% (active)
O=C(N[C@@H]1CCC(=O)N(CC[C@H](Oc2ccccc2)c2ccccc2)CC1)OCc1ccccc1,28.1%,62.1% (inactive)
Cc1ccc(OCC(=O)Nc2ccc(N3CCN(C(=O)c4ccco4)CC3)cc2)cc1,31.4%,69.5% (inactive)
O=C(CC1C(=O)Nc2ccccc2N1CC(=O)N1CCCC1)Nc1ccc(Br)cc1 (stereo unspecified),37%,81.9% (inactive)
O=C(C1=C(O)C(=O)N(c2nc3ccc(Cl)cc3s2)C1c1ccco1)c1ccco1 (stereo unspecified),42.1%,93.2% (active)
COc1ccc(CN2CCN(Cc3ccc(C)cc3)C(CCO)C2)cc1OC (stereo unspecified),33.7%,74.6% (inactive)
COc1ccc2c(c1)c(=O)c(C(=O)c1ccc(C)cc1)cn2CC(=O)Nc1ccc(F)cc1,45%,99.5% (active)
O=c1c2cn(Cc3ccc(F)cc3)c3ccc(F)cc3c-2nn1Cc1ccc(F)cc1,48.9%,108% (active)
COc1ccc(CCn2c(C)cc(C(=O)CN3C(=O)C(=O)N(C4CCCC4)C3=O)c2C)cc1OC,27.1%,60% (inactive)
COc1cc(CN2CCCC(N3CCN(c4ccc(F)cc4)CC3)C2)ccc1F (stereo unspecified),31.2%,69% (inactive)
COc1cccc(C2CC(=O)N3CN(c4ccccc4F)CSC3=C2C#N)c1 (stereo unspecified),31.6%,69.9% (inactive)
O=C(NC(Cc1ccccc1)C(=O)O)/C(=C/c1ccc([N+](=O)[O-])cc1)NC(=O)c1ccco1 (stereo unspecified),35.3%,78.1% (inactive)

Compound,activation (% of full agonist control),activation (% of partial agonist control)
Cc1nc2ccccn2c1/C(O)=C1\C(=O)C(=O)N(CCN2CCOCC2)C1c1ccncc1 (stereo unspecified),26.2%,58.1% (inactive)
O=C(C1=C(O)C(=O)N(CCN2CCOCC2)C1c1ccc(Cl)cc1)c1cc2ccccc2o1 (stereo unspecified),37.3%,82.6% (inactive)
Cc1ccc2nc(N3C(=O)C(O)=C(C(=O)c4ccco4)C3c3cccc(O)c3)sc2c1 (stereo unspecified),46.7%,103% (active)
CCOc1ccc(C2c3[nH]c4ccccc4c3CCN2Cc2cccn2-c2ncccn2)cc1 (stereo unspecified),39.5%,87.5% (active)
Cc1ccc(CN2C(=O)N/C(=C\c3cccn3-c3cccc(C(=O)O)c3)C2=O)cc1,36.9%,81.8% (inactive)
Cc1ccc(C(=O)NCc2cccc(C(F)(F)F)c2)cc1S(=O)(=O)N1CCCCC1,25.6%,56.7% (inactive)
Cc1ccc2nc(N3C(=O)C(O)=C(C(=O)c4ccc(C)o4)C3c3ccco3)sc2c1 (stereo unspecified),45.8%,101% (active)
O=C(O)CC1=C(Nc2ccccc2)C(=O)N(c2ccccc2)C1c1ccc(F)cc1 (stereo unspecified),31%,68.7% (inactive)
COc1ccc(/C(O)=C2/C(=O)C(=O)N(Cc3ccco3)C2c2cccs2)cc1 (stereo unspecified),32.1%,71.1% (inactive)
CCOc1ccc(CN2CCN(Cc3cccc4nonc34)CC2CCO)cc1 (stereo unspecified),44.9%,99.4% (active)
O=C(O)CCC(=O)N1CCc2cc(S(=O)(=O)NCCc3ccc(Cl)cc3)ccc21,35.9%,79.6% (inactive)
O=C1C(=O)N(CC2CCCO2)C(c2ccco2)/C1=C(/O)c1ccc(F)cc1 (stereo unspecified),15%,33.1% (inactive)
O=C(NCCCn1ccnc1)C(=O)NCC(c1cccnc1)N1CCN(c2ccc(F)cc2)CC1 (stereo unspecified),31.2%,69% (inactive)
O=C(NC(Cc1ccccc1)C(=O)O)/C(=C/c1cccc([N+](=O)[O-])c1)NC(=O)c1ccco1 (stereo unspecified),41.5%,91.8% (active)
O=C(NC(Cc1c[nH]c2ccccc12)C(=O)O)/C(=C/c1ccc(F)cc1)NC(=O)c1ccccc1 (stereo unspecified),32.2%,71.2% (inactive)
CN(C(=O)CS(=O)(=O)c1cn(CC(=O)N2CCCC2)c2ccccc12)c1ccccc1,24.5%,54.2% (inactive)
